Source: PubChem BioAssay
Most compounds without a hit are left out; they make up all but 8.1% or so of the library.
ELG1 repair inh = qHTS screen for small molecules that inhibit ELG1-dependent DNA repair in human embryonic kidney (HEK293T) cells expressing luciferase-tagged ELG1. hit rate 2.3% among 330,000. HEK293T ELG1-luciferase reporter, luminescence, 16 h; DNA damage induced by 5-fluorouridine. Potency, µM (titrated, usually from 46.1 µM), without a hit: at the highest dose activity change, negative = inhibition, most hits filed as inhibitors; also: % is scaled to controls: 0 for no effect and ±100 for the full control effect; nearly all actives have a fitted effect of over 55% in size
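Luminescence from the luciferase reporter, measured 30 min after ONE-Glo reagent at room temperature, was the read-out. Beforehand, 2,000 cells per well were exposed for 16 hr at 37 °C to 5-fluorouridine together with compound or vehicle.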
SW480 rerep = A quantitative high throughput screen for small molecules that induce DNA re-replication in SW480 colon adenocarcinoma cells; SW480 DNA re-replication, Hoechst DNA content imaging, 48 h; Potency, µM (highest dose often 46.1 µM), for inactives: at the highest dose re-replication activation, usual class: activators; hit rate 1.8% among 340,000; AID 624297, 2012; also: % of control where 0% means no effect; nearly all actives have a fitted effect of over 55% in size
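SW480 cells exposed to compounds for 48 hr at 37 C, 5% CO2, then Hoechst-stained 40 min. Nuclear DNA content imaged by fluorescence scanning (405 nm excitation, 500-530 nm emission); re-replication scored as increased high-intensity nuclei.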
KB-V1 MDR tox = qHTS assay for MDR1-selective chemotherapeutics: Primary screen using the drug-selected MDR subline cells KB-V1. hit rate 3.4% among 400,000. AID 1347076, 2019. Potency, µM (highest dose often 46.1 µM), usual class: cytotoxic. KB-V1 MDR cells viability, CellTiter-Glo, 72 h; also: % is scaled to controls: 0 for no effect and ±100 for the full control effect; nearly all actives have a fitted effect of over 60% in size
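KB-V1, DMEM (no phenol red) + 10% FBS; cpd pin-transferred, titration series; 72 h, 37 degrees C; CellTiter-Glo, luminescence. Data normalized, curve-fit.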
KB-3-1 cytotox = qHTS assay for MDR1-selective chemotherapeutics: Primary screen using the parental adenocarcinoma cell KB-3-1; KB-3-1 viability, CellTiter-Glo ATP luminescence, 72 h; Potency, µM (top dose mostly 46.1 µM), actives largely listed as cytotoxic; hit rate 1.4% among 400,000; also: % is scaled to controls: 0 for no effect and ±100 for the full control effect; nearly all actives have a fitted effect of over 60% in size
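Here the drug-naive KB-3-1 line serves as comparator for MDR sub-line selectivity; cells received compound titrations, 72 h at 37 °C, then CellTiter-Glo readout.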
MCF10A rerep = A quantitative high throughput screen for small molecules that induce DNA re-replication in MCF 10a normal breast cells; MCF 10A DNA re-replication, Hoechst nuclear intensity, 48 h; Potency, µM (series often up to 46.1 µM), without a hit: at the top dose activity, positive = re-replication, most hits filed as activators; hit rate 2.9% among 350,000; also: % of control where 0% means no effect; nearly all actives have a fitted effect of over 50% in size
* = called active by the depositor; i = inactive; ? = inconclusive; . = not tested or not shown. Calls follow the shape of the dose curve; as a rule, active = well fitted curve in the direction sought with a large enough effect; inconclusive = small, poorly fitted or top-dose-only effect, or another doubt; inactive = no such curve, though single readings can be large; an effect the other way counts as inactive or inconclusive. Potency is read from the fitted curve at half-maximal effect.

SMILES	ELG1 repair inh	SW480 rerep	KB-V1 MDR tox	KB-3-1 cytotox	MCF10A rerep
COCCNC(=O)[C@@H]1CCCN1C(=O)C1CCN(S(=O)(=O)c2ccc(C)cc2)CC1	18.9%	-3.2%	i	i	-0.5%
O=CNc1ccc2c(c1)Cc1cc([N+](=O)[O-])ccc1-2	.	3.26µM*	?	2.31µM*	?
COc1ccc(NC(=O)CN2CCN(C3c4ccccc4-c4ccccc43)CC2)cc1	6.51µM*	19.2%	i	i	-1.7%
OC(COCc1cccs1)CN1CCN(c2cccc(C(F)(F)F)c2)CC1 (stereo unspecified)	-5.5%	-4.4%	23.1µM*	i	19.1%
COc1ccc(C2=NN(C(C#N)c3ccc(OC)cc3)C(c3ccccc3)C2)cc1 (stereo unspecified)	?	9.6%	6.51µM*	23.1µM*	?
c1ccc(N2CCN(Cc3nnc(-c4ccc5c(c4)OCO5)o3)CC2)cc1	.	.	i	i	.
Cn1cccc1Cc1nnc(SCC(=O)N2CCN(c3ccccc3)CC2)n1-c1ccc(F)cc1	-3.3%	-6.5%	11.6µM*	i	13.8%
COc1cc(C)ccc1OCCSc1nc2ccc(NC(=O)c3ccc(F)cc3)cc2s1	.	.	i	i	.
Cc1nn(C)c(C)c1S(=O)(=O)N(CC(=O)NC1CCCCCC1)c1ccc(C(C)C)cc1	-0.3%	-1.6%	i	i	11.6µM*
CC(C)Cn1c(=S)[nH]c2cc(C(=O)NCc3ccccc3F)ccc2c1=O	-25.0%	11.3%	?	i	14.6µM*
Cc1ccc(S(=O)(=O)/N=C2\C=C(Nc3ccc(O)cc3)C(=O)c3ccccc32)cc1	10.3µM*	6.31µM*	?	4.11µM*	3.26µM*
O=C(NCC(=O)N(c1ccc(F)cc1)C(C(=O)NC1CCCCC1)c1cccnc1)c1ccco1 (stereo unspecified)	8.0%	-2.6%	i	i	-4.3%
Cc1ccc(Cn2c(C(=O)O)c(CNC3CCCCCC3)c3ccc(C)cc32)cc1	.	.	i	i	.
CN(c1ccccc1)S(=O)(=O)c1ccc(C(=O)NNC(=O)c2ccccc2)cc1	15.4%	-45.7%	i	i	-0.8%
COc1ccc(N2CCN(c3ncnc4scc(-c5ccccc5)c34)CC2)cc1	16.4µM*	21.8%	?	?	?
O=C(NNS(=O)(=O)c1ccc(Br)cc1)c1ccncc1	2.9%	3.9%	i	i	0.7%
COc1ccc(Br)cc1/C=N/n1c(C)nc2ccccc2c1=O	3.4%	-4.5%	i	i	9.0%
NC(=O)CN1C(=O)C(=O)N(Cc2cccc(C(F)(F)F)c2)C1=O	?	-6.0%	i	i	0.3%
Nc1c(-c2nc(-c3ccc4c(c3)OCO4)cs2)c2ccccn2c1C(=O)c1ccccc1	.	.	i	i	.
CC(C)(CO)NCc1cccs1	2.1%	1.3µM*	i	?	1.3%
Cc1cccc(N(C(=O)CNC(=O)c2cccs2)C(C(=O)NC2CCCC2)c2cccnc2)c1 (stereo unspecified)	7.8%	-2.7%	?	i	2.9%
CC(C)(C)c1ccc(N2C(=O)CSC2c2cccnc2)cc1 (stereo unspecified)	0.0%	10.4%	i	i	2.31µM*
COc1cc(CN2CCN(S(=O)(=O)c3ccc(NC(C)=O)cc3)CC2)cc(OC)c1O	-13.1%	-4.6%	i	i	-4.8%
COc1cccc(-c2nn(C)c3sc(C(=O)N4CCOCC4)cc23)c1	18.4µM*	0.6%	i	i	13.0%
CCOc1cc(C(=O)N/N=C/c2cn(-c3ccccc3)nc2-c2cc3ccccc3o2)cc(OCC)c1OCC	.	-13.5%	i	i	11.8%
SMILES	ELG1 repair inh	SW480 rerep	KB-V1 MDR tox	KB-3-1 cytotox	MCF10A rerep
CC(=O)Nc1ccc2cnn(C(C)=O)c2c1	.	.	i	i	.
O=C(CCCCn1c(=O)c2ccccc2n(CC(=O)Nc2ccc(F)cc2)c1=O)NCc1ccco1	20.6µM*	13.8%	?	i	8.1%
CCCOc1ccc(CNC(=O)c2oc3ccc4c(c3c2C)C(=O)CC(C)(CC)O4)cc1 (stereo unspecified)	.	.	i	i	.
COCCCNC(=O)c1sc2ncnc(N3CCc4ccccc4C3)c2c1C	8.2µM*	20.6µM*	i	?	14.6µM*
Cc1c(-c2nsc(NC(=O)c3cccs3)n2)nnn1-c1ccc(Br)cc1	.	.	i	i	.
Cc1cccn2c(=O)c3cc(C#N)c(=O)n(Cc4cccnc4)c3nc12	14.1%	8.2µM*	i	i	2.59µM*
CCC1(c2ccccc2)NC(=O)N(CC(=O)NCCN2C(=O)S/C(=C\c3cccnc3)C2=O)C1=O (stereo unspecified)	10.6%	-3.7%	?	i	5.8%
OCCNc1nc(N2CCN(c3ccccc3)CC2)nc2ccccc12	-1.1%	1.0%	i	i	7.31µM*
O=C(CSc1ncc2c(n1)-c1cc(Cl)ccc1N(Cc1ccccc1)S2(=O)=O)Nc1ccc(F)cc1F	.	.	13µM*	i	.
CCc1nnc(N/N=C/c2ccccc2F)n1N	-27.9%	?	i	i	25.9µM*
COc1ccccc1CCNC(=O)C(C)Sc1nc(-c2ccccc2)cc(C(F)(F)F)n1 (stereo unspecified)	.	.	i	i	.
Oc1ccc(NCc2ccccc2OCc2ccccc2)cc1	?	14.6µM*	i	i	23.1µM*
COc1ccc(-n2sc3c(c2=S)-c2cc(OC)ccc2NC3(C)C)cc1	-2.1%	19.3%	i	i	18.4%
COc1ccc(C2=Nn3c(nnc3-c3ccccc3F)SC2)cc1OCC1CC1	?	18.4µM*	?	13µM*	?
O=C(NCCOc1ccccc1)c1cccc(S(=O)(=O)N2CCN(Cc3ccccc3)CC2)c1	.	.	?	i	.
O=C(Nc1nccs1)c1ccc(COc2ccc(F)cc2)o1	-26.0%	-6.0%	i	i	2.91µM*
COc1ccc(C2NCCc3c2[nH]c2ccccc32)cc1COc1ccc(F)cc1 (stereo unspecified)	?	?	?	?	18.4µM*
CCNC(=S)Nc1ccc2c(c1)c(=O)n(C)n2-c1ccc(C(C)(C)C)cc1	.	.	i	?	.
c1ccc(-n2cnc3cc(NCc4ccco4)ccc32)cc1	?	?	?	23.1µM*	?
CCn1c(SCC(=O)N2c3ccccc3CCc3ccccc32)nc2c1c(=O)n(C)c(=O)n2C	.	5.0%	2.06µM*	i	21.3%
